Here are results for 37 targets from the supplement of paper PMC10849652.

The full data set covers some 7,900 targets. This sample favours those with a hit. About 0.6% of all pairs of compound and target were hits. Unmarked numbers belong to inactive results.

UniProt Q13395, sequence (Q13395 whole entry, looked up): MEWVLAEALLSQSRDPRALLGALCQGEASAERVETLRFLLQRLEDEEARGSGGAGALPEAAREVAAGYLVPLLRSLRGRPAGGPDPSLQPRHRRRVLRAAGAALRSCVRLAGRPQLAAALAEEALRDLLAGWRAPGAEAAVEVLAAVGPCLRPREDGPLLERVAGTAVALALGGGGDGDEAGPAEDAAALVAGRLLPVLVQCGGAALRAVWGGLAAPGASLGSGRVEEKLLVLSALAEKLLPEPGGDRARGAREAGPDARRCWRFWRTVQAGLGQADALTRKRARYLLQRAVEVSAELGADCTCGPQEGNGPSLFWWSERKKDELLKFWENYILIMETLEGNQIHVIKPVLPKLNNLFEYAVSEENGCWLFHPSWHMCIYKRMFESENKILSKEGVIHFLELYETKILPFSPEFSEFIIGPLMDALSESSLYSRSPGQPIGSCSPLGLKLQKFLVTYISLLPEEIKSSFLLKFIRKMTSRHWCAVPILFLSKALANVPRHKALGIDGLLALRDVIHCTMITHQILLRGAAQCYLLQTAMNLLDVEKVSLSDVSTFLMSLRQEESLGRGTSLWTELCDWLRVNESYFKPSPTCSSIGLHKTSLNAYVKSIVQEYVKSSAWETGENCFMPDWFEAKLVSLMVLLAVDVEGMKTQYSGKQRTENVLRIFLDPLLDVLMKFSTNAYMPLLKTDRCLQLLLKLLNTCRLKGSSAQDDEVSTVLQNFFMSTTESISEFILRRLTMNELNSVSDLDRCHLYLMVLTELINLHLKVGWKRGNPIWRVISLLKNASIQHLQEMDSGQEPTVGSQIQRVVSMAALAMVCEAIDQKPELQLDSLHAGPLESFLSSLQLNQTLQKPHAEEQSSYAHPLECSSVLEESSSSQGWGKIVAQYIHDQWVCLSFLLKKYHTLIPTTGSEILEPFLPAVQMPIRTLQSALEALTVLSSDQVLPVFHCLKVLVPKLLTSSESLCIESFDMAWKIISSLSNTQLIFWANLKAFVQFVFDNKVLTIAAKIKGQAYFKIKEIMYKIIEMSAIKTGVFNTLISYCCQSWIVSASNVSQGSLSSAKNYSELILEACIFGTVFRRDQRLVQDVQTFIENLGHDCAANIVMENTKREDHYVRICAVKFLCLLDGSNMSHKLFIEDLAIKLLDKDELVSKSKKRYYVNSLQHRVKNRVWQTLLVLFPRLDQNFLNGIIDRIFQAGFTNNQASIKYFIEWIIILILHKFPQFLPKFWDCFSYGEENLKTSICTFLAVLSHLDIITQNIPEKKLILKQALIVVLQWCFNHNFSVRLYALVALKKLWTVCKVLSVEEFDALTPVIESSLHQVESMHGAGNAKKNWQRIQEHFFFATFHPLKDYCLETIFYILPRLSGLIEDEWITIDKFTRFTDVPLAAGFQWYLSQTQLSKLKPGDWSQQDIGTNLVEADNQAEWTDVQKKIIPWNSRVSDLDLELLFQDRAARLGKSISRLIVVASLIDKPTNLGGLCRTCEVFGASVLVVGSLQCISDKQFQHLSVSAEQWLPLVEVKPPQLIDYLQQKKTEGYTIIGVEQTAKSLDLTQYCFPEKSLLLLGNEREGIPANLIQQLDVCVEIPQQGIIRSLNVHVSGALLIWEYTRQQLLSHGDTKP
UniProt Q9P016, sequence (Q9P016 whole entry, looked up): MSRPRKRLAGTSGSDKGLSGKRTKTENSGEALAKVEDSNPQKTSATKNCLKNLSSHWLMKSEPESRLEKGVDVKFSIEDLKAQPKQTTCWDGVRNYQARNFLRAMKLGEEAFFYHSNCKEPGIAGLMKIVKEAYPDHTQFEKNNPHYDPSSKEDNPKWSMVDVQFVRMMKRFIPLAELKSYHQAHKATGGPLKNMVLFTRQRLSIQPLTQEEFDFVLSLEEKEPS
UniProt Q08945, sequence (Q08945 whole entry, looked up): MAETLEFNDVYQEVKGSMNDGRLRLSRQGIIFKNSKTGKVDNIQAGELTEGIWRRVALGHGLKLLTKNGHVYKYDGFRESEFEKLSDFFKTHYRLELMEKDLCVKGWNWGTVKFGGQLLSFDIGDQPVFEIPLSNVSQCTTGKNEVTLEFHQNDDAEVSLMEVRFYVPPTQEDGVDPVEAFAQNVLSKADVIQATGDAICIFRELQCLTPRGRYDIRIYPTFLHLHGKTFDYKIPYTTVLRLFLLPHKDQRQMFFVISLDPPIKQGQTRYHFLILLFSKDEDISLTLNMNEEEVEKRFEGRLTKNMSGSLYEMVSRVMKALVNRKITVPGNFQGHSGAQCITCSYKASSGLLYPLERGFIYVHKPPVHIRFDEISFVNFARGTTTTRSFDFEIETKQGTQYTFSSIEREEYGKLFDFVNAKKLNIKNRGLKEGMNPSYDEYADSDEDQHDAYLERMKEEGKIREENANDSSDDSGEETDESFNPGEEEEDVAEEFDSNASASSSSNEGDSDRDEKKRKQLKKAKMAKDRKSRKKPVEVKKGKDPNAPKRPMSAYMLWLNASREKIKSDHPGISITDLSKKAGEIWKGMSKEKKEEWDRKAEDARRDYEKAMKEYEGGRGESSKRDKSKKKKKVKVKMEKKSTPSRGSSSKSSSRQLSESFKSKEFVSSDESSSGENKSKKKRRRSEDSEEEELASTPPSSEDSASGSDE
UniProt Q16385, sequence (Q16385 whole entry, looked up): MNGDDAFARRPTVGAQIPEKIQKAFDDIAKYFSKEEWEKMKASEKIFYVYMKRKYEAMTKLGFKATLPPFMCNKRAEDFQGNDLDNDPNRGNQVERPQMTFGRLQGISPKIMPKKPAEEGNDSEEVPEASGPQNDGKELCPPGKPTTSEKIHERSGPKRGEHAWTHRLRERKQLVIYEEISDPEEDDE
UniProt Q5JUR7, sequence (Q5JUR7 whole entry, looked up): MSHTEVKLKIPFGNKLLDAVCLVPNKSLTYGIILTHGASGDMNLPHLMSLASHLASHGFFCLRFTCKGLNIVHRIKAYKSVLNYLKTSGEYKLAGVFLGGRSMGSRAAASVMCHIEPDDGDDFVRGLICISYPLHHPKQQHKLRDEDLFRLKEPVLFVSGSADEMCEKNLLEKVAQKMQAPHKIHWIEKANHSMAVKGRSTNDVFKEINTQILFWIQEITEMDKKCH
UniProt P15907, sequence (P15907 whole entry, looked up): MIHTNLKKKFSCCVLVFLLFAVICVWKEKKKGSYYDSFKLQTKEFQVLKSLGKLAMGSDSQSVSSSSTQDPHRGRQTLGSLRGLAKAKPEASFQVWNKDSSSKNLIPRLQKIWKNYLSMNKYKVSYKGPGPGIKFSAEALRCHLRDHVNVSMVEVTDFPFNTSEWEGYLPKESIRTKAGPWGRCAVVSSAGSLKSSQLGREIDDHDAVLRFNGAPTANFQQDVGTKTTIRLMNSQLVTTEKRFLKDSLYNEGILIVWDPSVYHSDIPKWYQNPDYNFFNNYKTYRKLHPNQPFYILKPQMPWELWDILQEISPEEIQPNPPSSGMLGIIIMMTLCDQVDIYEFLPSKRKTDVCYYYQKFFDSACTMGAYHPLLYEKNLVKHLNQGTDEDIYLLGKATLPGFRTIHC
UniProt Q15582, sequence (Q15582 whole entry, looked up): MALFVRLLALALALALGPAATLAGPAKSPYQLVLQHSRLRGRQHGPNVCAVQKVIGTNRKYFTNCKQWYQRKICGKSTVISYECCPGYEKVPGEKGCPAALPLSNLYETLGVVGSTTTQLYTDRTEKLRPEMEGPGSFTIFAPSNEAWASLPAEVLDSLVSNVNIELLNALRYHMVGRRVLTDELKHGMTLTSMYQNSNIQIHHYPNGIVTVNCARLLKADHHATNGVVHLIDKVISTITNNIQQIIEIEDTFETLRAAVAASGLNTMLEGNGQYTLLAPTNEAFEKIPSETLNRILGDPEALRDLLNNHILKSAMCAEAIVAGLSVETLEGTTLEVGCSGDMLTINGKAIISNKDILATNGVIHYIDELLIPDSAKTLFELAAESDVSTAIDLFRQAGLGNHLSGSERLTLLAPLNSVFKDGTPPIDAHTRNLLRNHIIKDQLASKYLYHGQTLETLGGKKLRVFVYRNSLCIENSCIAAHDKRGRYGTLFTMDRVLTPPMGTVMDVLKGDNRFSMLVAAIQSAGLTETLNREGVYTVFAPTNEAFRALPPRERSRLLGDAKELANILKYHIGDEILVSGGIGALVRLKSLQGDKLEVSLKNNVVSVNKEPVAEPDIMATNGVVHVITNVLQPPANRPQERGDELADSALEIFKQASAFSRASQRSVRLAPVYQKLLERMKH
UniProt Q9Y5X1, sequence (Q9Y5X1 whole entry, looked up): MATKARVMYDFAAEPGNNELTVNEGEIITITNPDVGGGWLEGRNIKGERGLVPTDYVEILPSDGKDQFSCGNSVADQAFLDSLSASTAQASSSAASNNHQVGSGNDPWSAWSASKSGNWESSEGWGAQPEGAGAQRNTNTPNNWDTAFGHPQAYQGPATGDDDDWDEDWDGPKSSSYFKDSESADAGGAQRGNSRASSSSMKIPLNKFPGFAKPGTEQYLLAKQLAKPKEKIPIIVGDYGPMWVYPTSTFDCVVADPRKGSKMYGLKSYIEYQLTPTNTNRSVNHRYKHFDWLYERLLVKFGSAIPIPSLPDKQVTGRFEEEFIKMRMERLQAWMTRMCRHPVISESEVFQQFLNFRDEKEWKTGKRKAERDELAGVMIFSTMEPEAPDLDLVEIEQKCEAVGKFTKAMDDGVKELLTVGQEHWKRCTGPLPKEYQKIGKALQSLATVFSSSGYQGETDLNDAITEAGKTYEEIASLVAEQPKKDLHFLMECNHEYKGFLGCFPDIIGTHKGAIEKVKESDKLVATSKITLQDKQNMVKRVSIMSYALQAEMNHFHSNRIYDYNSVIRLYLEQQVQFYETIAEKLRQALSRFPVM
UniProt P08579, sequence (P08579 whole entry, looked up): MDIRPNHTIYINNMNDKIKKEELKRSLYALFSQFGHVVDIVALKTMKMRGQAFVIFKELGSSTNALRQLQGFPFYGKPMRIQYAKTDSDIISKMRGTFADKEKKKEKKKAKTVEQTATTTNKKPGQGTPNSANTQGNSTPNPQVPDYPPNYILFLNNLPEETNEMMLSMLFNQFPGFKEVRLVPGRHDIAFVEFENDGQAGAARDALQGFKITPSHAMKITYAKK
UniProt P62072, sequence (P62072 whole entry, looked up): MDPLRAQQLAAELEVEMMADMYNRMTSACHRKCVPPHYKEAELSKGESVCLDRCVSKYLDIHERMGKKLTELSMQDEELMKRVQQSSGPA

Compound in this experiment: c1ccc([C@@H]2C[C@H]2NC2CCNCC2)cc1
As to the kind of experiment: log2 fold change, soluble protein after heating vs DMSO (PISA); higher = thermal stabilisation; K562 cells, 10 uM, 30 min; active = over 0.2 and 3.5 SD of the protein, either way, in both replicates (recomputed). The gist of the method: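 K562 cells at 2×10^6 cells/mL were exposed to 10 μM compound for 30 min, then aliquots were heated for 3 min across 48°C-58°C, pooled, and extracted in PBS containing 0.5% NP-40 at 4°C. The supernatant after 21,000xg for 90 min was taken as soluble protein and measured by TMTpro 16plex LC-MS/MS with channel sums equalised. Thermal stability is reported relative to control samples, with values from duplicates. Fold changes are given on a log2 scale.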
For STX17 (UniProt P56962), the log2 fold change is -0.058.

Regarding TJP2 isoform 7 (UniProt Q9UDY2), the log2 fold change is -0.044.

For the target SNX9 (UniProt Q9Y5X1), the log2 fold change was 0.017.

SRC isoform 2 (UniProt P12931): the log2 fold change was 0.003.

For the target SUOX (UniProt P51687), the log2 fold change was -0.021.

Consider SSX2 (UniProt Q16385), for which the log2 fold change is 0.023.

Take SRPRB (UniProt Q9Y5M8): the log2 fold change was -0.016.

For TIMM10 (UniProt P62072), the log2 fold change is 0.022.

Take THYN1 (UniProt Q9P016): the log2 fold change is -0.067.

On to TGFBI (UniProt Q15582), for which the log2 fold change was -0.08.

As for SLC27A4 (UniProt Q6P1M0), the log2 fold change is -0.019.

On to TBP (UniProt P20226), for which the log2 fold change was 0.07.

Regarding SPAG9 isoform 4 (UniProt O60271), the log2 fold change was 0.025.

TAMM41 isoform 3 (UniProt Q96BW9): the log2 fold change was 0.001.

With THADA (UniProt Q6YHU6), the log2 fold change is -0.032.

On to ST6GAL1 (UniProt P15907), for which the log2 fold change was -0.006.

As to TFAM (UniProt Q00059), the log2 fold change was 0.009.

In the case of TARBP1 (UniProt Q13395), the log2 fold change is -0.027.

As for SPAST (UniProt Q9UBP0), the log2 fold change is -0.085.

With SLC27A2 (UniProt O14975), the log2 fold change is -0.027.

Take TEX30 (UniProt Q5JUR7): the log2 fold change was 0.052.

As for STIM1 (UniProt Q13586), the log2 fold change is -0.019.

For the target SNRPB2 (UniProt P08579), the log2 fold change was 0.02.

Turning to SRSF4 (UniProt Q08170), the log2 fold change is 0.096.

Regarding SPCS2 (UniProt Q15005), the log2 fold change is -0.031.

Consider SMG1 (UniProt Q96Q15), for which the log2 fold change was -0.071.

Take SREK1 isoform 2 (UniProt Q8WXA9): the log2 fold change is 0.026.

On to SYNE2 isoform 2 (UniProt Q8WXH0), for which the log2 fold change was 0.096.

With SULT1A1 (UniProt P50225), the log2 fold change is -0.066.

As to SSRP1 (UniProt Q08945), the log2 fold change was -0.016.

With SLC4A2 (UniProt P04920), the log2 fold change was 0.088.

SRSF7 (UniProt Q16629): the log2 fold change is 0.055.

Regarding STARD7 (UniProt Q9NQZ5), the log2 fold change was -0.017.

Consider STXBP5 (UniProt Q5T5C0), for which the log2 fold change is -0.027.

Take SLC25A4 (UniProt P12235): the log2 fold change was 0.05.

In the case of STARD3NL (UniProt O95772), the log2 fold change was 0.039.

As to SSB (UniProt P05455), the log2 fold change is 0.055.
